Holding throughout (experiment): protein-binding microarray (PBM); PBM: ~300 nM protein, 6 mM HEPES pH 7.8, 80 mM KCl, 0.5 mM EDTA, 0.5 mM EGTA, 6% glycerol, 35 ng/ul poly-dIdC, 1% milk, 1 h, room temperature; Ap Aiptasia and Nv Nematostella (sea anemones) / Co Capsaspora / Aq Amphimedon (sponge) / Dm Drosophila / Hu human; RHD is the Rel homology domain; high values mean tight binding
What all share (details): dsDNA, one strand shown

For one test, the target named is T1, GST-Ap-NF-kB RHD (Exaiptasia pallida (Aiptasia), UniProt A0A913YAJ5 2-422).
T1 sequence: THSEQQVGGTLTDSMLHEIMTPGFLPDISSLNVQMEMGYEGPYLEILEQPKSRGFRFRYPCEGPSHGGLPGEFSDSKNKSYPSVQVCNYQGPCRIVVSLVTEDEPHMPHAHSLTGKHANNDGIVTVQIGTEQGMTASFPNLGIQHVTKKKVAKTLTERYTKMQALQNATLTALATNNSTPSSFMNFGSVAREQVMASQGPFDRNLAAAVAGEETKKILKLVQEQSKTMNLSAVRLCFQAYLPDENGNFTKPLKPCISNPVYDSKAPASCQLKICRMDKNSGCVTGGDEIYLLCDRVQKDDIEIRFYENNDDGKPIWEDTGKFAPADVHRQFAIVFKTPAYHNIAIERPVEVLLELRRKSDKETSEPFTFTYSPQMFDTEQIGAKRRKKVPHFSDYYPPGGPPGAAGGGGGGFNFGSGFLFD

Test [1] has as its target T2, GST-Nv-NF-kB (Cys allele) (Nematostella vectensis, UniProt E5G601 2-411).
T2 sequence: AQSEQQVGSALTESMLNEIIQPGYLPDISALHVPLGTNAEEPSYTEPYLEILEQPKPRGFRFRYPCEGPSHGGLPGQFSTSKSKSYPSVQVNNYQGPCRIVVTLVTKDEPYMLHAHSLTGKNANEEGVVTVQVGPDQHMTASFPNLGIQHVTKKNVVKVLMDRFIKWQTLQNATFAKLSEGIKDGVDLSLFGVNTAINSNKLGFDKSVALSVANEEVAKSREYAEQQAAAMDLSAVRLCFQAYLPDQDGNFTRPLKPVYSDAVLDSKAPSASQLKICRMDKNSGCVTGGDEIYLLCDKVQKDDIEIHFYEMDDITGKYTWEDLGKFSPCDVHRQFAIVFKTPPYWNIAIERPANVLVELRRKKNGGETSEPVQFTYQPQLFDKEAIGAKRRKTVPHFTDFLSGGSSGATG

Test [2] has as its target T3, GST-Nv-NF-kB (Ser allele) (Nematostella vectensis, UniProt A7UNT2 2-411).
T3 sequence: T2 sequence with Q21R, C66S, S207N, E215Q, V217A, E225K, A268E, D399E

Another test deals with T4, GST-Co-NF-kB (Capsaspora owczarzaki, UniProt F1ARL5 200-546).
T4 sequence: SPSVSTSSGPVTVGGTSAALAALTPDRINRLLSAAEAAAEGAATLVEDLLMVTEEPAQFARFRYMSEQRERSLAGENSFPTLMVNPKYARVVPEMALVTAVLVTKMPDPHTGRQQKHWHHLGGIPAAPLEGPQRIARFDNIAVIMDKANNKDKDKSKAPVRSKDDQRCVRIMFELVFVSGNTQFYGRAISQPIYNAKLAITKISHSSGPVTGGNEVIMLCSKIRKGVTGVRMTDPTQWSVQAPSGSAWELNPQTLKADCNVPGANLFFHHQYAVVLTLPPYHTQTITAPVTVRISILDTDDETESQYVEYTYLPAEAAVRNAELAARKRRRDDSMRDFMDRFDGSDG

In the next test the target is T5, GST-Dm-Relish (Drosophila melanogaster, UniProt Q94527 99-473).
T5 sequence: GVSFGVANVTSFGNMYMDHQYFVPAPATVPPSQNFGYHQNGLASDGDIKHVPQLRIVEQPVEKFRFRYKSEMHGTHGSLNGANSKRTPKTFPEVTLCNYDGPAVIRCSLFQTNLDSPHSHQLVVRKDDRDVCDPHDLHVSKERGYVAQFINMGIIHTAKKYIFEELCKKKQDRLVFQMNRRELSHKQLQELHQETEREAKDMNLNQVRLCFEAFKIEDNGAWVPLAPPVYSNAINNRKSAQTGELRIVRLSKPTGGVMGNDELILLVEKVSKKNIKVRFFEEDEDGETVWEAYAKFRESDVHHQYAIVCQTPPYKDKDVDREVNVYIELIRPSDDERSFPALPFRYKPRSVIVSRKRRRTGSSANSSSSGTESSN

The next test addresses T6, GST-Aq-NF-kB (Amphimedon queenslandica, UniProt A9Y5G7 2-389).
T6 sequence: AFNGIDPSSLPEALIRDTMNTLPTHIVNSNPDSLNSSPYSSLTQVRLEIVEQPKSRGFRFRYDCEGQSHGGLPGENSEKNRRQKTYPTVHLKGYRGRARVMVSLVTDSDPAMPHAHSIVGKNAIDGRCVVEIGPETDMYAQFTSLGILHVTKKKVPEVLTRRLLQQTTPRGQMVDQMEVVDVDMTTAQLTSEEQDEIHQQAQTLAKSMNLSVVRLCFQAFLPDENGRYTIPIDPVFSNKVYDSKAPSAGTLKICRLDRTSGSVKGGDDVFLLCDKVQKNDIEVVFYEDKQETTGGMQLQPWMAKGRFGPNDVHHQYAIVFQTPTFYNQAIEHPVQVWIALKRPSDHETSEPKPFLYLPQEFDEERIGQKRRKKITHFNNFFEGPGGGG

The target in another test is GST-Hu-p50 (Homo sapiens, UniProt P19838 7-356).
GST-Hu-p50, sequence (P19838 7-356): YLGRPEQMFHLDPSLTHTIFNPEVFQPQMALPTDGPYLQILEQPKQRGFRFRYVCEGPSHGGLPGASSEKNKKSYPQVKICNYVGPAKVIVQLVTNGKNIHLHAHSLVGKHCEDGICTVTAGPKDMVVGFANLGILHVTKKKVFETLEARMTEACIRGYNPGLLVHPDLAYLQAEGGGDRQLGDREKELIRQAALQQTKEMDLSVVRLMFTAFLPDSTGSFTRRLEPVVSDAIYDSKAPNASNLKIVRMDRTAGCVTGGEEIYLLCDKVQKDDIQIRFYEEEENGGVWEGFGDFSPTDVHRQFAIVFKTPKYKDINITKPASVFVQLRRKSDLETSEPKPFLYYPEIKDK

Substitutions are numbered along the chain they refer to.

For 12 sequences, binding signal results are on record in paper PMC5700166.

For the sequence “CCGATTAACATCAGGACATCCCCTGATGTTAATCGGGTCTTGATTCGCTTGACGCTGCTG”, the binding signal came to 6.25 z-score with GST-Ap-NF-kB RHD; 7.54 z-score in test [1]; 5.99 z-score in test [2]; 1.88 z-score with GST-Co-NF-kB; 8.74 z-score with GST-Dm-Relish; 7.75 z-score with GST-Aq-NF-kB. In the test with GST-Hu-p50, this sequence showed a binding signal of 5.89 z-score.
Turning to “CCGATTAACATCAGGAAACTCCCTGATGTTAATCGGGTCTTGATTCGCTTGACGCTGCTG”, the binding signal in the test with GST-Ap-NF-kB RHD was 5.65 z-score; in test [1], 7.91 z-score; in test [2] it was 4.86 z-score; with GST-Co-NF-kB, 1.88 z-score; with GST-Dm-Relish it was 5.39 z-score; in the test with GST-Aq-NF-kB it was 9.07 z-score. Moreover, the binding signal with GST-Hu-p50 came to 5.86 z-score.
Take “CCGATTAACATCAATACTTCCCCTGATGTTAATCGGGTCTTGATTCGCTTGACGCTGCTG”: the binding signal amounted to 5.61 z-score with GST-Ap-NF-kB RHD; 7.52 z-score in test [1]; 9.37 z-score in test [2]; 6.89 z-score with GST-Co-NF-kB; 7.81 z-score in the test with GST-Dm-Relish; 5.35 z-score in the test with GST-Aq-NF-kB. The same sequence showed a binding signal in the test with GST-Hu-p50 of 6.19 z-score.
Regarding “CCGATTAACATCAATATTTCCCCTGATGTTAATCGGGTCTTGATTCGCTTGACGCTGCTG”, the binding signal with GST-Ap-NF-kB RHD is 8.09 z-score; in test [1], 10.1 z-score; in test [2], 13.2 z-score; with GST-Co-NF-kB, 10.7 z-score; with GST-Dm-Relish it was 5.87 z-score; with GST-Aq-NF-kB it was 6.9 z-score. This sequence yielded a binding signal with GST-Hu-p50 of 7.24 z-score.
For “CCGATTAACATCAGGGGAATATATGATGTTAATCGGGTCTTGATTCGCTTGACGCTGCTG”, the binding signal was 7.96 z-score in the test with GST-Ap-NF-kB RHD; 9.67 z-score in test [1]; 9 z-score in test [2]; 7.8 z-score in the test with GST-Co-NF-kB; 5.02 z-score with GST-Dm-Relish; 7.45 z-score with GST-Aq-NF-kB. Moreover, the binding signal in the test with GST-Hu-p50 is 6.01 z-score.
With “CCGATTAACATCAGGGGAAGTTATGATGTTAATCGGGTCTTGATTCGCTTGACGCTGCTG”, the binding signal with GST-Ap-NF-kB RHD stood at 7.14 z-score; in test [1], 9.1 z-score; in test [2], 9.37 z-score; with GST-Co-NF-kB it was 7.7 z-score; with GST-Dm-Relish it was 7.34 z-score; with GST-Aq-NF-kB, 7.08 z-score. The sequence also displayed a binding signal with GST-Hu-p50 of 6.64 z-score.
Take “CCGATTAACATCAGGGGAAAACATGATGTTAATCGGGTCTTGATTCGCTTGACGCTGCTG”: the binding signal with GST-Ap-NF-kB RHD is 6.62 z-score; in test [1], 7.81 z-score; in test [2] it was 9.93 z-score; in the test with GST-Co-NF-kB it was 8.6 z-score; with GST-Dm-Relish, 5.04 z-score; with GST-Aq-NF-kB, 6.17 z-score. This sequence displayed a binding signal with GST-Hu-p50 of 6.18 z-score.
For the sequence “CCGATTAACATCAATTATCCCCCTGATGTTAATCGGGTCTTGATTCGCTTGACGCTGCTG”, the binding signal in the test with GST-Ap-NF-kB RHD worked out at 6.74 z-score; in test [1], 5.48 z-score; in test [2], 6.6 z-score; with GST-Co-NF-kB it was 7.87 z-score; in the test with GST-Dm-Relish, 4.31 z-score; in the test with GST-Aq-NF-kB, 5.15 z-score. Further, in the test with GST-Hu-p50, the binding signal came to 5.52 z-score.
As for “CCGATTAACATCAGGGGGAAAAATGATGTTAATCGGGTCTTGATTCGCTTGACGCTGCTG”, the binding signal with GST-Ap-NF-kB RHD stood at 6.66 z-score; in test [1], 7.33 z-score; in test [2], 9.96 z-score; in the test with GST-Co-NF-kB, 11.6 z-score; in the test with GST-Dm-Relish it was 4.64 z-score; in the test with GST-Aq-NF-kB it was 5.88 z-score. This sequence also displayed a binding signal with GST-Hu-p50 of 7.07 z-score.
Turning to “CCGATTAACATCACAGTTTCCCCTGATGTTAATCGGGTCTTGATTCGCTTGACGCTGCTG”, the binding signal with GST-Ap-NF-kB RHD was 6.64 z-score; in test [1], 7.28 z-score; in test [2] it was 10.3 z-score; in the test with GST-Co-NF-kB it was 7.74 z-score; in the test with GST-Dm-Relish, 3.35 z-score; in the test with GST-Aq-NF-kB, 4.9 z-score. In the test with GST-Hu-p50, the binding signal amounted to 5.61 z-score.
Turning to “CCGATTAACATCAGCGATTCCCCTGATGTTAATCGGGTCTTGATTCGCTTGACGCTGCTG”, the binding signal with GST-Ap-NF-kB RHD worked out at 6.31 z-score; in test [1], 6.55 z-score; in test [2], 8.57 z-score; in the test with GST-Co-NF-kB it was 5.5 z-score; in the test with GST-Dm-Relish it was 3.63 z-score; in the test with GST-Aq-NF-kB, 4.44 z-score. The binding signal with GST-Hu-p50 amounted to 5.54 z-score.
Turning to “CCGATTAACATCAGAAAAGCCCCTGATGTTAATCGGGTCTTGATTCGCTTGACGCTGCTG”, the binding signal was 7.38 z-score in the test with GST-Ap-NF-kB RHD; 9.78 z-score in test [1]; 7.32 z-score in test [2]; 1.37 z-score in the test with GST-Co-NF-kB; 8.04 z-score with GST-Dm-Relish; 7.96 z-score in the test with GST-Aq-NF-kB. Further, the binding signal in the test with GST-Hu-p50 came out at 6.71 z-score.
